The source of these data is PubChem BioAssay (Tox21).

Assay [1] in a line: qHTS assay to identify small molecule phospholipidosis (PLD) inducers (AID 1259344; active = well fitted curve in the direction sought with a large enough effect; an effect the other way counts as inactive or inconclusive). In a few lines: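 Cells (HepG2, 900 per well) attach for 4 h, receive LipidTOX Red and compound together, incubate 24 h at 37 C, are fixed 30 min with paraformaldehyde/Hoechst, then imaged at one site per well.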
On the technique in general: qHTS replaces the single test concentration by a dilution series.

Assay [2] can be described thus: qHTS assay to identify small molecule HDAC inhibitors (AID 1259364). For activity change, negative = inhibition: top concentration of the series differs between compounds. Note: potency is the fitted concentration of half-maximal effect.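 Note: wild-type HCT-116 cells with endogenous class I/II HDAC activity; nearly all actives have a fitted effect of over 45% in size.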 An outline of the steps:
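HCT-116 wt cells, 1,500/well, overnight attach. Compounds (DMSO) 2 h, 37 °C. HDAC-Glo I/II, 30 min RT. Luminescence.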

A short description of assay [3]: qHTS assay to identify small molecule HDAC inhibitors - cell viability counter screen (AID 1259365). Note: series mostly up to about 92 µM; nearly all actives have a fitted effect of over 50% in size. In a few lines:
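HCT-116 wild-type, overnight attachment; 2hr drug exposure, 37C; CellTiter-Glo luminescent ATP readout after 30min RT.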

Assay [4] is described as follows: qHTS assay to identify small molecule agonists of the sonic hedgehog signaling (Shh) pathway - cell viability counter screen (AID 1259366). Note: nearly all actives have a fitted effect of over 50% in size. In a few lines:
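Compounds in DMSO were pin-transferred onto 3T3 Gli1-Luc cells that had settled 4hr; plates then stood 24hr at 37C and 5% CO2. One hour before the end, CellTiter-Fluor was added and fluorescence recorded.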

A short description of assay [5]: qHTS assay to identify small molecule antagonists of the sonic hedgehog signaling (Shh) pathway - cell viability counter screen (AID 1259367). Note: nearly all actives have a fitted effect of over 55% in size. Note: potency is the fitted concentration of half-maximal effect. In a few lines:
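Cytotoxicity was assessed in parallel with Shh reporter activity by measuring live-cell protease fluorescence (CellTiter-Fluor) in NIH/3T3 cells stably carrying Gli1-Luc, treated with compound under conditioned medium stimulation for 23 hr plus 1 hr reagent incubation.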

The nature of assay [6]: qHTS assay to identify small molecule agonists of the sonic hedgehog signaling (Shh) pathway (AID 1259368; calls by dose curve;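 note: NIH/3T3-derived 3T3Gli1-Luc cells carrying a stable Gli1-driven firefly luciferase reporter; series mostly up to about 92 µM; nearly all actives have a fitted effect of over 15% in size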). In a few lines: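 Following a 24 hr incubation with DMSO-dissolved compounds at 37 C, 5% CO2, Gli1-Luc NIH/3T3-derived cells received luciferase reagent for 30 min at room temperature prior to luminescence measurement.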
Assay [7] in a line: qHTS assay to identify small molecule agonists of the androgen receptor (AR) signaling pathway in the presence of an antagonist - cell viability counter screen (AID 1259379).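 For activity change, negative = cytotoxicity: MDA-kb2 human breast cancer cells carrying an MMTV luciferase reporter; series mostly up to about 92 µM.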 Note: nearly all actives have a fitted effect of over 25% in size. Note: potency is the fitted concentration of half-maximal effect. In a few lines: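 Each compound was tested at 15 concentrations on MDA-kb2 cells in the presence of 3.0uM nilutamide. Viability was measured by CellTiter-Fluor fluorescence after a 16 hr incubation at 37C in a CO2-free atmosphere.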

Assay [8] in a line: qHTS assay to identify small molecule agonists of the estrogen receptor beta (ER-beta) signaling pathway - cell viability counter screen (AID 1259380). Note: nearly all actives have a fitted effect of over 30% in size. Note: potency is the fitted concentration of half-maximal effect. An outline of the steps: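 Compounds dissolved in DMSO were pin-transferred onto ER-beta-UAS-bla HEK293T cells that had settled 6 hr, and exposure ran 16 hr at 37C. Following the reporter read, CellTiter-Glo luminescence after 30 min at room temperature indicated cytotoxicity.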

Assay [9] in a line: qHTS assay to identify small molecule antagonists of the estrogen receptor beta (ER-beta) signaling pathway - cell viability counter screen (AID 1259382). Note: series mostly up to about 92 µM; nearly all actives have a fitted effect of over 55% in size. In a few lines: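 CellTiter-Glo ATP luminescence measured after the LiveBLAzer read in the same wells; ER-beta-UAS-bla HEK293T cells, 16 hr compound treatment with 1nM 17-beta-estradiol agonist at 37C, 5% CO2.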
Assay [10] concerns the target Estrogen receptor (Homo sapiens) (UniProt P03372). Kind of assay: qHTS assay to identify small molecule agonists of the estrogen receptor alpha (ER-alpha) signaling pathway in the presence of an antagonist (AID 1259383; calls by dose curve; note: top concentration of the series differs between compounds; nearly all actives have a fitted effect of over 15% in size). An outline of the steps: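 Luminescent ERE-luciferase reporter, VM7Luc4E2 cells (endogenous ER-alpha); 10.0nM ICI-182,780 final; 15-point compound titration; 22hr at 37C; ONE-Glo, 30min RT.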

The nature of assay [11]: qHTS assay to identify small molecule agonists of the estrogen receptor alpha (ER-alpha) signaling pathway in the presence of an antagonist - cell viability counter screen (AID 1259386). For activity change, negative = cytotoxicity: series mostly up to about 92 µM.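 Note: cells exposed to compounds for 22 h at 37 °C before the viability read; nearly all actives have a fitted effect of over 30% in size.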 Note: potency is the fitted concentration of half-maximal effect. In a few lines:
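Using estrogen-depleted VM7Luc4E2 cells, the 15-concentration compound series was applied together with 10.0nM ICI-182,780 and incubated 22hr at 37C/5% CO2. Cell viability was then scored by CellTiter-Fluor.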

In assay [12] the target is Progesterone receptor (Homo sapiens) (UniProt P06401). The assay can be described thus: qHTS assay to identify small molecule agonists of the progesterone receptor (PR) signaling pathway (AID 1346784; calls by dose curve; note: nearly all actives have a fitted effect of over 30% in size; note: potency is the fitted concentration of half-maximal effect). In a few lines: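 Fluorescence from LiveBLAzer B/G FRET substrate cleavage (2 hr, RT) reported PR activation in PR-UAS-bla HEK 293T cells treated 16 hr at 37C/5% CO2 with compounds; medium contained 2% charcoal-stripped FBS.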

The target is the same in assay [13]. Kind of assay: qHTS assay to identify small molecule antagonists of the progesterone receptor (PR) signaling pathway (AID 1346795; active = well fitted inhibition curve with a large enough effect in the signal ratio in the repeat runs, not every such curve was filed as active; the % refers to the signal ratio; note: potency is the fitted concentration of half-maximal effect). In a few lines:
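Fluorescence intensity measured 2 hr after adding beta-lactamase FRET substrate to PR-UAS-bla HEK293T cells that had been co-treated 16 hr with compound and 1 nM R5020 (final concentration) in 2% charcoal-stripped FBS.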

A short description of assay [14]: qHTS assay to identify small molecule antagonists of the progesterone receptor (PR) signaling pathway - cell viability counter screen (AID 1346798). Note: series mostly up to about 92 µM; nearly all actives have a fitted effect of over 50% in size. An outline of the steps: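 CellTiter-Glo luminescence; PR-UAS-bla HEK293T, 3,000 cells/well; compound + R5020, 16 hr, 37C/5% CO2; 30 min RT before read.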
Assay [15] is described as follows: qHTS assay to identify small molecule antagonists of the sonic hedgehog signaling (Shh) pathway (AID 1259369; calls by dose curve; note: nearly all actives have a fitted effect of over 45% in size; note: potency is the fitted concentration of half-maximal effect). In a few lines:
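Read-out is luminescence from a firefly luciferase gene controlled by the Gli1 response element, in 3T3Gli1-Luc cells pre-incubated 4hr then exposed to compounds and conditioned medium for 24hr.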

For assay [16], the target named is Estrogen receptor beta (Homo sapiens) (UniProt Q92731). Kind of assay: qHTS assay to identify small molecule agonists of the estrogen receptor beta (ER-beta) signaling pathway (AID 1259377; active = well fitted activation curve with a large enough effect in the signal ratio in the repeat runs, not every such curve was filed as active; the % refers to the signal ratio; note: potency is the fitted concentration of half-maximal effect). An outline of the steps:
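qHTS in ER-beta-UAS-bla HEK293T cells: 6 hr settling, then 16 hr compound at 37C, then LiveBLAzer substrate 2 h at RT before fluorescence reading.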

Assay [17] shares this target. The assay can be described thus: qHTS assay to identify small molecule antagonists of the estrogen receptor beta (ER-beta) signaling pathway (AID 1259378; active = well fitted inhibition curve with a large enough effect in the signal ratio in the repeat runs, not every such curve was filed as active; the % refers to the signal ratio). In a few lines: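 ER-beta-UAS-bla HEK293T (GripTite) cells in 2% charcoal-stripped FBS medium were preincubated 6 hr at 37C, dosed with compound, then stimulated with 1 nM E2 (final) for 16 hr; beta-lactamase reporter read by B/G FRET fluorescence after 2 hr substrate loading.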

Assay [18] can be described thus: qHTS assay to identify small molecule agonists or antagonists of the thyroid stimulating hormone receptor (TSHR) signaling pathway - wild type cell line counter screen (AID 1259384; calls by dose curve). An outline of the steps:
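Wild-type HEK293 cells were plated 18 h at 37 C/5% CO2, pin-dosed with compound plus Ro20-1724 medium, held 30 min at room temperature, then given cAMP-d2 and anti-cAMP-cryptate; fluorescence was read after 1 h. Fifteen concentrations, triplicate.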

The target in assay [19] is Thyrotropin receptor (Homo sapiens) (UniProt P16473). The assay can be described thus: qHTS assay to identify small molecule antagonists of the thyroid stimulating hormone receptor (TSHR) signaling pathway (AID 1259385; calls by dose curve; note: nearly all actives have a fitted effect of over 20% in size). In a few lines: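 TSHR-HEK293 cells were plated and held 18 h at 37C/5% CO2, then given compound plus Ro20-1724 and stimulated with TSH at 1.5 ng/mL final. After 30 min at room temperature, cAMP was detected with cAMP-d2/anti-cAMP-cryptate (1 h) by fluorescence.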

Assay [20] has as its target Androgen receptor (Homo sapiens) (UniProt P10275). The assay can be described thus: qHTS assay to identify small molecule agonists of the androgen receptor (AR) signaling pathway in the presence of an antagonist (AID 1259381; calls by dose curve; note: nearly all actives have a fitted effect of over 15% in size). An outline of the steps:
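Plated MDA-kb2 cells (3,000/well) were pre-incubated 5hr, given nilutamide (3.0uM final) or buffer, then dosed with compounds in DMSO at 15 concentrations. Luciferase activity was quantified by luminescence after 16hr at 37C.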

Molecules are shown by their SMILES. “And” between values parts separate entries of the source, which are not always exact repeats. Identical values can stand only once. Results filed as inconclusive are left out. A structure can be active in one record and inactive in another. The source made the active and inactive calls. Unless noted, calls come from the whole dose curve; as a rule, active = well fitted curve in the direction sought with a large enough effect in the repeat runs; inconclusive = weak or mixed curves; inactive = no such curve, though single readings can be large; an effect the other way counts as inactive or inconclusive.
% is set by controls: 0 for no effect and ±100 for the full control effect.

Chain of Thyrotropin receptor (Homo sapiens) (P16473 whole entry, looked up): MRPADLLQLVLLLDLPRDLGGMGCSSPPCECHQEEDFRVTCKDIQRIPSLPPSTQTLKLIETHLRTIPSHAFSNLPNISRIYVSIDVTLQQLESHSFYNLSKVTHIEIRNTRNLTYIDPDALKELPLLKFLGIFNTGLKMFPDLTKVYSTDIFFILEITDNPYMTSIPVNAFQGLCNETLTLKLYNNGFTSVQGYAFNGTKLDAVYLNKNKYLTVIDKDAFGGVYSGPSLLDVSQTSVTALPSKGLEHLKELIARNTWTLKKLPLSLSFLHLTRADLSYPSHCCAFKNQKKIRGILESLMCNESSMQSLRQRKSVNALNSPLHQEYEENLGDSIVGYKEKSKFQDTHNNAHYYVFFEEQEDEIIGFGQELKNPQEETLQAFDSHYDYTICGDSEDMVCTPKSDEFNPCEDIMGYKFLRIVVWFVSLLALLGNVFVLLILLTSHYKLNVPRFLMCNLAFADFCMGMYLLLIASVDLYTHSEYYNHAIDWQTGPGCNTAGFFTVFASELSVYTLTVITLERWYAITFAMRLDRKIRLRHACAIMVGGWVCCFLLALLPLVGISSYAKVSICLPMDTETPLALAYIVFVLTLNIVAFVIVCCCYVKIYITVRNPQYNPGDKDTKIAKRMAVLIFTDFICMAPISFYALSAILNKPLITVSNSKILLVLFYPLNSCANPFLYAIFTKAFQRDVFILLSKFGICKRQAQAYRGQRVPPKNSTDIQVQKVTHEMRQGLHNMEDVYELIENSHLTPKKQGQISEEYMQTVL
Chain of Estrogen receptor beta (Homo sapiens) (Q92731 whole entry, looked up): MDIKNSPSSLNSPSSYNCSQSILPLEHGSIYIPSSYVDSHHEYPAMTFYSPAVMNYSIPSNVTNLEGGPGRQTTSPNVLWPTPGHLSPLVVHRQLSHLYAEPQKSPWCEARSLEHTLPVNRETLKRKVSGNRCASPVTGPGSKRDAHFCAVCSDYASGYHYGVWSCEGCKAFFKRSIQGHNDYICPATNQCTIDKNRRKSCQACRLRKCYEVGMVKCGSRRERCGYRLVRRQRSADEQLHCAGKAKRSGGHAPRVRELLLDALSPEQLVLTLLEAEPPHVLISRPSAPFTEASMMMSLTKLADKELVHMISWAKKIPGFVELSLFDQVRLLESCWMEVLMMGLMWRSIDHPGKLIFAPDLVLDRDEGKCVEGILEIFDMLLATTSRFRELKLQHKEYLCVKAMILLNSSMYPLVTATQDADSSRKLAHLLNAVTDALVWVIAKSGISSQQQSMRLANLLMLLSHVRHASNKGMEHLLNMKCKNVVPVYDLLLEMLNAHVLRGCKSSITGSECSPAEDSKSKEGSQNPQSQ
Chain of Progesterone receptor (Homo sapiens) (P06401 whole entry, looked up): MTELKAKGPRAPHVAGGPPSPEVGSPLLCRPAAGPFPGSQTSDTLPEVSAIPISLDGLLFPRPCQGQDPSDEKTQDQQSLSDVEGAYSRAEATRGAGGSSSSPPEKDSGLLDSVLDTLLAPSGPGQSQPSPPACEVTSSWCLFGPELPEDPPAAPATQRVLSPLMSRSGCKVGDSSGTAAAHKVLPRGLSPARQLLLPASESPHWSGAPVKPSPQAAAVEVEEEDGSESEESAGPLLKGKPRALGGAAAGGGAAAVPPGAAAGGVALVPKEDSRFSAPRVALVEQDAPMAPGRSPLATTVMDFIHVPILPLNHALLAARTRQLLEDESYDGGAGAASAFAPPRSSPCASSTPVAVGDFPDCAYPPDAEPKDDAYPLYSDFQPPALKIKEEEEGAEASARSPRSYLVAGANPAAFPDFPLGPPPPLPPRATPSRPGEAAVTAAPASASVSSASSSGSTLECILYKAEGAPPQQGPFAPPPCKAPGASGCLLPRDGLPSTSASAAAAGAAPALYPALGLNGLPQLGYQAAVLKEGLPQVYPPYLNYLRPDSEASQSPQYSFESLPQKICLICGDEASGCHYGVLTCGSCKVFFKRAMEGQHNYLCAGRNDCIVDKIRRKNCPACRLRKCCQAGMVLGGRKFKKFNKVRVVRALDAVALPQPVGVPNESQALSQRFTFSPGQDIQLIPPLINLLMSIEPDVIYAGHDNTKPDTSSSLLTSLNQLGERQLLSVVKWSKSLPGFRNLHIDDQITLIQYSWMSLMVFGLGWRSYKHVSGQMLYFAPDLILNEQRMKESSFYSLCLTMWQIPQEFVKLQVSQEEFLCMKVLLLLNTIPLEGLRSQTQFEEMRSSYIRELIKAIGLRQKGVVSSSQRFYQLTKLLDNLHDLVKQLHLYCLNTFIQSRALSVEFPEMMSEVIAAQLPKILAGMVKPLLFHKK
Chain of Androgen receptor (Homo sapiens) (P10275 whole entry, looked up): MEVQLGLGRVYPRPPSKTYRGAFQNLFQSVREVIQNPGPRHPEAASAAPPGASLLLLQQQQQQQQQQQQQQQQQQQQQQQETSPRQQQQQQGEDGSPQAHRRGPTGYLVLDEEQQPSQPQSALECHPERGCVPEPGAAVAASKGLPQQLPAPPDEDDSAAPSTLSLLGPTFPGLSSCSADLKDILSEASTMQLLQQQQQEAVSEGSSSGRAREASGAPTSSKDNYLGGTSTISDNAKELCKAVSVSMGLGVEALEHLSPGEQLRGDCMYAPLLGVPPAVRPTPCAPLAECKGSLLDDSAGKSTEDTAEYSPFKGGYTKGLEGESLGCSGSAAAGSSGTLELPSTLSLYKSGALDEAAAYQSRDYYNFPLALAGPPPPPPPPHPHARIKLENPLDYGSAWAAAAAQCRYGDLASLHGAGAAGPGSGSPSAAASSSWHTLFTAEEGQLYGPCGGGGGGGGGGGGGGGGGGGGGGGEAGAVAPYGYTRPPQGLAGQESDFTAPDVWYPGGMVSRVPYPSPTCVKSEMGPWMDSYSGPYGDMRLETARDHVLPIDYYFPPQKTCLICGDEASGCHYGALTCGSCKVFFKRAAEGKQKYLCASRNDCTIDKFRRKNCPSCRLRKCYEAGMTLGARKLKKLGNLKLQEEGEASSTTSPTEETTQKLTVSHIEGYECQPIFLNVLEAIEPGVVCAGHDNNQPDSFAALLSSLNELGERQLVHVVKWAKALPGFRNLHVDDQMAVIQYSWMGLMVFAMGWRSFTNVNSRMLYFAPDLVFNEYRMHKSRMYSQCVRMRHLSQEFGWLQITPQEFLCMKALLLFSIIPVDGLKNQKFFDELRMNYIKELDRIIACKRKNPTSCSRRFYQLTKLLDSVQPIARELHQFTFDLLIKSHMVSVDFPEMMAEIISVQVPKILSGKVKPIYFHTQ
Chain of Estrogen receptor (Homo sapiens) (P03372 whole entry, looked up): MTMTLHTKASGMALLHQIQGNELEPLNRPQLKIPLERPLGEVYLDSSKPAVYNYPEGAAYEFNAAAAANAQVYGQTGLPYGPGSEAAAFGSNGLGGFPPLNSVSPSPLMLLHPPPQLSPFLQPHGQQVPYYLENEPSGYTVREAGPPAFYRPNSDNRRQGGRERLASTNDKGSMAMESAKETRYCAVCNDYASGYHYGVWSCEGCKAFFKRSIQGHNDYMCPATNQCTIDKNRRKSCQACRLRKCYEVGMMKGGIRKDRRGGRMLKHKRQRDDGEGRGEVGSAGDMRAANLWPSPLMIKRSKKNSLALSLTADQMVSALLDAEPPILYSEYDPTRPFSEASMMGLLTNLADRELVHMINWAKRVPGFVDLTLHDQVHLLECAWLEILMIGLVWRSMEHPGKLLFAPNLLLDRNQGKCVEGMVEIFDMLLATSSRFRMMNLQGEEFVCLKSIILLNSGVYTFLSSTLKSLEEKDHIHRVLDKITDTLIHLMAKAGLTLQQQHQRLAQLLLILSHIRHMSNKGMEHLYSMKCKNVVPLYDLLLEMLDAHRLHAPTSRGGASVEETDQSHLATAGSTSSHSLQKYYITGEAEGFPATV

Consider `OCc1cccnc1`, for which the call in assay [1], in [3] and in assay [6] was inactive. Also, the Potency entry in [2], in assay [4], in assay [5], in assay [7], in [8] and in assay [9] was “inactive” each time. The Potency entry in [10], in assay [11], in [12], in [13] and in assay [14] was “inactive” throughout.

Turning to `O=C(O)c1cc(=O)c2c(OCC(O)COc3cccc4oc(C(=O)O)cc(=O)c34)cccc2o1`, the call in [1], in assay [3], in assay [6] and in assay [18] was inactive. Also, the Potency result in assay [2], in assay [5], in [15], in assay [16], in assay [17] and in assay [7] was “inactive” throughout. Further, the Potency result in assay [8], in assay [9], in assay [19], in assay [11], in [12] and in [13] was “inactive” in each case. Also, the Potency result in assay [14] is “inactive”.

`CC(=O)Nc1cccc(O)c1`: the molecule was classed as inactive in [1], in [3], in [6] and in assay [18]. The Potency entry in assay [2], in assay [4], in assay [5], in assay [15], in assay [16] and in assay [17] was “inactive” in each case. Besides, the Potency entry in assay [7], in assay [8], in [9], in [19], in assay [11] and in assay [13] was “inactive” in each case. Besides, the Potency result in assay [14] was “inactive”. The Potency in assay [12] is 24.2 µM (active) and inactive.

On to `OCCOCCOCCO`, for which the call in assay [1], in assay [3], in assay [6] and in [18] was inactive. In addition, the Potency result in [2], in [4], in assay [5], in assay [15], in assay [16] and in assay [17] was “inactive” each time. Moreover, the Potency entry in assay [7], in [8], in assay [20], in assay [9], in assay [19] and in assay [11] was “inactive” each time. The Potency entry in assay [12], in assay [13] and in assay [14] was “inactive” throughout.

Take `CCCSc1ccc2nc(NC(=O)OC)[nH]c2c1`: the call in [1], in assay [3] and in [6] was inactive. The Potency was 6.11 µM (active) and 10.6 µM (active) in assay [2]; 2.17 µM (active) in assay [5]; 4.86 µM (active) in assay [13]. In addition, the Potency entry in assay [4], in assay [7], in [9], in assay [11] and in assay [12] was “inactive” each time.

As to `O=C(O)c1cc(O)c(O)c(O)c1`, the molecule was classed as inactive in [1], in assay [3] and in assay [6]. For the same molecule, the Potency entry in [2], in [5], in assay [8], in [9], in assay [19] and in assay [12] was “inactive” each time. The Potency result in [13] and in assay [14] was “inactive” throughout. Also, the Potency is 27.6 µM (active) and inactive in [15]; 55 µM (active) and inactive in [7]; 55 µM (active) in [11].

For `C#C[C@]1(O)CC[C@H]2[C@@H]3CCC4=CC(=O)CC[C@@H]4[C@H]3CC[C@@]21C`, the result in assay [1], in assay [3] and in assay [6] was inactive. The Potency result in [2], in assay [5], in assay [17], in assay [7], in [9] and in assay [19] was “inactive” throughout. Also, the Potency result in assay [11] and in [14] was “inactive” each time. For the same molecule, the Potency was 21.7 µM (active) and 29.8 µM (active) in [15]; 1.37 µM (active) and 4.22 µM (active) in assay [16]; 48.6 µM (active) in assay [8].

Take `CCN(CC)CCCC(C)Nc1ccnc2cc(Cl)ccc12` (stereo unspecified): in assay [1], the molecule was called inactive. The activity change, negative = inhibition in [2] was 5.21% [at 8.39 µM] (inactive) and -11.7% [at 19 µM] (inactive); in assay [13] it was 0.105% [at 8.39 µM] (inactive) and 2.39% [at 18.9 µM] (inactive). The activity change, negative = cytotoxicity in assay [3] is 1.29% [at 8.39 µM] (inactive) and -0.194% [at 19 µM] (inactive); in [7], -10.8% [at 8.39 µM] (inactive); in [8], -12.8% [at 8.39 µM] (inactive) and -6.59% [at 19 µM] (inactive); in assay [9], -20.4% [at 8.39 µM] (inactive) and -8.86% [at 19 µM] (inactive); in assay [14], 3.8% [at 8.39 µM] (inactive). For the same molecule, the viability change, negative = cytotoxic is 4.99% [at 8.39 µM] (inactive) and -9.75% [at 19 µM] (inactive) in assay [4]; -9.15% [at 8.39 µM] (inactive) and -19.2% [at 19 µM] (inactive) in [5]. Also, the activation in assay [16] is 1.76% [at 8.39 µM] (inactive) and 0.415% [at 19 µM] (inactive); in assay [12] it was -0.551% [at 19 µM] (inactive). The activity, negative = inhibition in assay [17] was -11.4% [at 8.39 µM] (inactive). Also, the Potency in assay [12] is 119 nM (active).
